Screens as filed in PubChem.
The list is not random: actives were taken first. Their share in the collection is about 9%.
HPGD block: qHTS Assay for Inhibitors of HPGD (15-Hydroxyprostaglandin Dehydrogenase); 15-hydroxyprostaglandin dehydrogenase [NAD(+)] (Homo sapiens), P15428; purified HPGD, NADH fluorescence kinetic, PGE2 substrate; Potency, µM, without a hit: top-dose activity change, negative = inhibition, most hits filed as inhibitors; 150,000 compounds, 4.3% hits; AID 894, 2007; note: potency is the fitted concentration of half-maximal effect
Target sequence (P15428 whole entry, looked up): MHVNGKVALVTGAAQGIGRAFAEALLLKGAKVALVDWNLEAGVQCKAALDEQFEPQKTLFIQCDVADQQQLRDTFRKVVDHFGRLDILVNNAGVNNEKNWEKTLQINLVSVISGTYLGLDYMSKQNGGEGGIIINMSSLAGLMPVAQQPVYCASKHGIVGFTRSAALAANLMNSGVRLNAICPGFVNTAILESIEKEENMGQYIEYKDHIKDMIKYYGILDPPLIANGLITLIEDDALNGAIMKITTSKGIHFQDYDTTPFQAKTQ
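NADH formation kinetics: reaction with 30 uM PGE2 and 1 mM NAD+ (final), 20 nM enzyme, Tris-HCl pH 8 with Tween 20, after 15 min compound preincubation at room temperature. Fluorescence change, last versus first of five reads.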
IMPase cell inh: qHTS Assay for Identifying the Cell-Membrane Permeable IMPase Inhibitors; Inositol monophosphatase 1 (Rattus norvegicus), P97697; CHO-M1 cells, IP1 accumulation, HTRF TR-FRET ratio; inhibition (IP1 accumulation), % at 46.1 µM; 120,000 tested, under 10 active; AID 901, 2007; active = well fitted curve in the direction sought with a large enough effect in the signal ratio, not every such curve was filed as active; inconclusive = small, poorly fitted or top-dose-only effect, or a change in a side signal; inactive = no such curve, though single readings can be large or run the other way; the % refers to the signal ratio;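 note: cells stimulated with carbachol in lithium chloride buffer; plate controls were DMSO basal wells for no effect and reference inhibitor wells for full effect; higher means more IMPase inhibition seen as more IP1 and lower FRET ratio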
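Measured: the HTRF emission ratio (665/620 nm) plus the 620 nm donor channel, each fitted to the Hill equation to give AC50. Cells were CHO-M1 given compounds up to 46 uM and a 30 min carbachol stimulation at 37C.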
ALDH1A1 block: qHTS Assay for Inhibitors of Aldehyde Dehydrogenase 1 (ALDH1A1). Purified ALDH1A1, NADH fluorescence, propionaldehyde substrate. Potency, µM (top dose mostly 75.3 µM), for inactives: at the top dose activity, negative = inhibition, actives largely listed as inhibitors. 220,000 compounds, 7.3% hits;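 note: potency is the fitted concentration of half-maximal effect; plate controls were no enzyme wells and a reference inhibitor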
The depositor's hits bear a star. Unless noted, calls come from the whole dose curve; as a rule, active = well fitted inhibition curve with a large enough effect (not every such curve was filed as active); inconclusive = small, poorly fitted or top-dose-only effect, or another doubt; inactive = no such curve, though single readings can be large or run the other way. Unless noted, % is set by controls: 0 for no effect and ±100 for the full control effect.

What do the screens show for `N#Cc1cc(C(=O)Cc2ccccc2)c[nH]1`?
ALDH1A1 block: -11%

How did COc1ccc(CC(=O)NC(=S)Nc2ccc(S(N)(=O)=O)cc2)cc1 do in these assays?
HPGD block: -3%; ALDH1A1 block: -1%

How did COc1cc(-c2nc(S(=O)(=O)c3ccccc3)c(N3CCOCC3)o2)cc(OC)c1OC do in these assays?
HPGD block: -2%; IMPase cell inh: 1; ALDH1A1 block: 10µM*

Results for O=C(CNc1ccc(F)cc1)c1ccccc1 ?
ALDH1A1 block: 13µM*

What do the screens show for `Cc1cc(C)n(-c2ccc(C(=O)N3CC(C)OC(C)C3)cc2)n1` (stereo not given)?
ALDH1A1 block: -2%

How did COc1ccc(-c2nn(CCC(=O)O)cc2CCC(=O)O)cc1 do in these assays?
HPGD block: -17%; IMPase cell inh: -7; ALDH1A1 block: -8%

How did Cc1onc(-c2c(F)cccc2Cl)c1C(=O)NC(=S)NC1CCSC1=O (stereo not given) do in these assays?
HPGD block: inconclusive; ALDH1A1 block: 10µM*

Results for Cc1ccc(C)c(NC(=O)CSc2nnc(CNC(=O)c3cccs3)o2)c1 ?
ALDH1A1 block: 17%

What do the screens show for `COCC(=O)Nc1ccc(S(=O)(=O)Nc2cc(C)nc(C)n2)cc1`?
HPGD block: -3%; IMPase cell inh: 11; ALDH1A1 block: -3%

What do the screens show for `CCCN1Cc2cccc(C(=O)NCc3ccc(C)cc3)c2C1=O`?
ALDH1A1 block: -7%

How did CNC(CC(=O)c1ccc([N+](=O)[O-])cc1)C(Cl)(Cl)Cl (stereo not given) do in these assays?
HPGD block: 10µM*; IMPase cell inh: 9; ALDH1A1 block: 0.56µM*
